Reference: article PMC4336329 (PLoS ONE, 2015)
Screen size: about 310,000 compounds; about 14,000 (4.5%) showed an effect of 50% or more. Effects have a minus sign here. The full list was thinned out, with strong results kept by preference.

Each compound was assayed against human ether-à-go-go-related gene (hERG) potassium channel (human, UniProt Q12809) (assay: primary screen, population patch clamp on CHO cells stably expressing hERG; higher = less effect of the substance).
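Further: peak tail current of the secondary pulse compared with the same well before compound.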

Chain of human ether-à-go-go-related gene (hERG) potassium channel (Q12809 whole entry, looked up): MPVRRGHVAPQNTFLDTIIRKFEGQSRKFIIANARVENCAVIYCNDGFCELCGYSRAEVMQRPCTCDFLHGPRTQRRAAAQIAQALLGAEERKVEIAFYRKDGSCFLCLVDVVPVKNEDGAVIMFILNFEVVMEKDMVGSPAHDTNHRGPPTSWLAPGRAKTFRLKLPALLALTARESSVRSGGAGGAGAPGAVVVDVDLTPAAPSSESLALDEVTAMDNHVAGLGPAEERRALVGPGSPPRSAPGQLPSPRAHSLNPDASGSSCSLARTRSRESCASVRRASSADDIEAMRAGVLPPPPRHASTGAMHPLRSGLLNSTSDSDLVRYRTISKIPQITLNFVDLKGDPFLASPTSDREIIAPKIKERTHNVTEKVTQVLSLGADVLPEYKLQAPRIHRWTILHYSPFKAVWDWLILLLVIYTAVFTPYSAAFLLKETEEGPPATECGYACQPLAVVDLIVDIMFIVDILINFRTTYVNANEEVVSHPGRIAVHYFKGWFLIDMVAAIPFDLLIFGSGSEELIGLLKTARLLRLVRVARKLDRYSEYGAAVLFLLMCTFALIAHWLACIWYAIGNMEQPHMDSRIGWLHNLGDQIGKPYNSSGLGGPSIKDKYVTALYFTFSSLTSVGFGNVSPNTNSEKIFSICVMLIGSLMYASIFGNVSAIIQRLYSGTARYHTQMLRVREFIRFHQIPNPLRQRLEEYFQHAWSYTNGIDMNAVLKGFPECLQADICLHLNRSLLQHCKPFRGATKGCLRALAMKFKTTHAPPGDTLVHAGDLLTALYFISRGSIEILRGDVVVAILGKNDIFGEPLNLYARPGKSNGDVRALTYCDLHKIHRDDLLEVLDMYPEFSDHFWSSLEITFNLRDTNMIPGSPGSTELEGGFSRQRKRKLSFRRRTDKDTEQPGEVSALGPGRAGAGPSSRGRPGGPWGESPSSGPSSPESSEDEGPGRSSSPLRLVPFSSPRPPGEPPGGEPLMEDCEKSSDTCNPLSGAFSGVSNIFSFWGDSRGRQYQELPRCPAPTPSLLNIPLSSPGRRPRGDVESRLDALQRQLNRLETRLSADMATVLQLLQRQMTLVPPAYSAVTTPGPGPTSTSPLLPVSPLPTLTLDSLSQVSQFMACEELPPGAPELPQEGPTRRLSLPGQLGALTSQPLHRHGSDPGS

Row | Compound | hERG current change (%, negative = inhibition) at 10uM
1 | O=C(Nc1ccccc1)C1CCN(S(=O)(=O)c2cccs2)CC1 | -16.4%
2 | O=S(=O)(NC1CCCCC1Sc1ncccn1)c1ccc(Cl)cc1 (stereo not shown) | -50.9%
3 | CCOC(=O)C1(CCc2ccccc2)CCN(C(=O)CN2C(=O)CSC2=O)CC1 | -23.3%
4 | CN(C)C1=NC[C@H](Cc2ccccc2)N1CC1CCCC1 | -16.9%
5 | O=C(OCc1cc(=O)n2cc(Br)ccc2n1)C1COc2ccccc2O1 (stereo not shown) | -15.5%
6 | O=C(Nc1ccc2nc3n(c(=O)c2c1)CCCC3)c1cccc(F)c1 | -43.9%
7 | N#CC1(NC(=O)COC(=O)c2cc([N+](=O)[O-])ccc2N2CCOCC2)CCCCC1 | -55.3%
8 | CN(CC(=O)Nc1cccc(F)c1)C(=O)c1cn2ccccc2n1 | -5%
9 | Cc1cccc(NC(=O)c2ccc3c(=O)n4c(nc3c2)CCCCC4)n1 | -67.2%
10 | CCN(C(=O)COC(=O)c1ccc(Cl)cc1N)C1CCCCC1 | -9.34%
11 | O=C(Nc1ccc(Cl)cc1)N1CCCN(c2ccc(C(F)(F)F)cc2[N+](=O)[O-])CC1 | 4.29%
12 | O=C(COc1ccccc1)N1CCN(C(=O)c2cccs2)CC1 | -13.4%
13 | O=C(Nc1ccc(F)c(Cl)c1)c1cccnc1 | -65.9%
14 | COC(=O)c1ccccc1S(=O)(=O)N1CCC(C(=O)OCC(=O)c2ccccc2OC)CC1 | -16.8%
15 | CCOC(=O)C1(Cc2ccc(Cl)cc2)CCN(C(=O)CCc2cnccn2)CC1 | -50%
16 | COc1ccc(S(=O)(=O)NCCc2cn3nc(C)c(C)nc3n2)cc1F | 3.38%
17 | COc1ccc(S(=O)(=O)N2CCC(O)(c3ccc(Cl)cc3)CC2)cc1 | 24.2%
18 | Cc1cc(OCc2cc(C(=O)N(C)C3CCOC3)no2)cc(C)c1Cl (stereo not shown) | -73.6%
19 | Cn1c(=O)c2c(ncn2CC(=O)N(Cc2ccccc2)c2ccccn2)n(C)c1=O | -50.7%
20 | CCOC(=O)C1(Cc2ccc(OC)cc2)CCN(C(=O)CCc2cnccn2)CC1 | -7.37%
21 | O=C(c1ccccc1)N1CCN(c2ccc([N+](=O)[O-])c(N3CCOCC3)c2)CC1 | -7.22%
22 | COc1ccc(CCNC(=O)C2CCN(C(=O)c3ccc(F)cc3)CC2)cc1 | 10.2%
23 | CCN1CCN(c2cc(C)c3cc(NC(=S)N(C)Cc4ccccc4)ccc3n2)CC1 | -77.7%

Row | Compound | hERG current change (%, negative = inhibition) at 10uM
24 | CCOc1ccc(/C=N/NC(=O)c2ccccc2C)cc1CN1CC2CC(C1)c1cccc(=O)n1C2 (stereo not shown) | -26.8%
25 | CCN1CCCC1CNCc1ccc(OCc2ccc(Cl)nc2)c(OC)c1.Cl (stereo not shown) | -39.1%
26 | CCCCCCC(=O)N/N=C/c1ccc(Br)cc1 | 1.25%
27 | C/C(N)=C(/C#N)C(=O)COC(=O)CC1CCCC1 | -2.15%
28 | COc1cc(C2/C(=C(/O)c3ccccc3)C(=O)C(=O)N2c2ccccn2)ccc1O (stereo not shown) | 25.1%
29 | Cc1ccc(C(C)(C)C)cc1S(=O)(=O)Nc1ncnc2sccc12 | 12.2%
30 | COc1ccc(N(C)S(=O)(=O)c2cccc(C(=O)NCC(c3cccs3)N(C)C)c2)cc1 (stereo not shown) | -52.3%
31 | CCc1nccn1CCC(=O)NC1CC(C)(C)Cc2c1cnn2-c1ccc(C)cc1 (stereo not shown) | -22.1%
32 | O=c1c2ccccc2[nH]c(=S)n1CCN1CCCCC1 | -1.11%
33 | CC(=O)N1CC[n+]2c(-c3ccc(Cl)cc3)csc21.[Br-] | -1.19%
34 | COc1ccc(C)cc1NC(=O)C(OC(=O)C1CC1)c1ccccc1 (stereo not shown) | -12%
35 | CC1=C(C(=O)N2CCCCCC2)C2(CCC(C)CC2)OC1=O (stereo not shown) | 2.11%
36 | COc1ccccc1N1CCN(C(=O)COc2ccc(S(=O)(=O)NC(C)C)cc2)CC1 | -4.64%
37 | CCOc1ccc(NCc2cccn2-c2nnc(N3CCC(C(=O)NCCCN4CC(C)CC(C)C4)CC3)s2)cc1 (stereo not shown) | -66.2%
38 | CCC1CCCCN1CCCNC(=O)Cn1ncc2c(C)n(Cc3ccccc3Cl)c(C)c2c1=O (stereo not shown) | -14.6%
39 | O=C(CSc1nc2ccccc2c(=O)n1Cc1ccco1)N1CCCCCC1 | -76.4%
40 | O=C(CN1CCN(Cc2ccc(F)cc2)C1=O)NCc1cccs1 | -1.62%
41 | O=C(c1cnsn1)N1CCC(CO)(Cc2cccc(F)c2)CC1 | 10.8%
42 | O=C(NCc1ccccc1)C1c2ccccc2Oc2ccccc21 | 7.83%
43 | Cc1ccc2nc(N(CCCN(C)C)C(=O)c3ccco3)sc2c1.Cl | -65.4%
44 | CCC(C)NC(=O)C1c2ccccc2C(=O)N1Cc1cc(OC)ccc1OC (stereo not shown) | 9.25%
45 | COc1cccc(N2CCN(C(=O)c3ccc(CS(=O)Cc4ccc(Cl)cc4)o3)CC2)c1 (stereo not shown) | -41.8%
46 | Cc1c(Cl)cnc(NC(=O)COC(=O)c2ccc([N+](=O)[O-])s2)c1Cl | 6.06%
